# Screening data from PubChem BioAssay.
# BAZ2B block = inhibitors of human BAZ2B bromodomain; Q9UIF8; AlphaScreen BAZ2B-H3K14Ac peptide displacement; Potency, µM (doses to about 114 µM), for the others: at the top dose activity change, negative = inhibition, actives largely listed as inhibitors; 360,000 tested, 4.4% active; AID 504333; further: on the % scale 0 is the no-effect control and ±100 the full control effect; nearly all actives have a fitted effect of over 60% in size
#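 In this displacement format the biotinylated H3(5-23) peptide acetylated at Lys14 serves as ligand at 50 nM, with BAZ2B at 50 nM in PBS pH 7.4 containing 0.01% Tween-20. Donor and acceptor beads are 10 ug/mL final.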
# JMJD2A Tudor = blocks the human JMJD2A Tudor domain. AlphaScreen JMJD2A-Tudor / H3K4me3 peptide binding. Potency, µM (doses to about 114 µM), for inactives: at the top dose activity change, negative = inhibition, usual class: inhibitors. O75164. 390,000 tested, 4.4% active; further: on the % scale 0 is the no-effect control and ±100 the full control effect; nearly all actives have a fitted effect of over 50% in size
# Sfp PPTase inh = blocks B. subtilis Sfp PPTase activity | Potency, µM, without a hit: largest response in the series, negative = inhibition, actives largely listed as inhibitors | Biochemical Sfp PPTase activity, qHTS | Q9F4F7 | 310,000 tested, 3.5% active;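 further: the enzyme is Sfp with the accession as filed and its product quenches rhodamine fluorescence; 0% = enzyme reaction without inhibitor and -100% = no enzyme wells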
#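 With Hepes-Na pH 7.6 buffer containing 10 mM MgCl2, Sfp (15 nM) modified BHQ-2-YbbR (12.5 uM) using rhodamine-CoA (5 uM). Two reads 30 minutes apart at 525/598 nm yielded each well's rate.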
# HP1b binding inh = blocks HP1-beta chromodomain binding to methylated histone tails. P83916. AlphaScreen HP1-beta / biotin-H3K9me3 peptide binding. AID 540317. Potency, µM (titrated, usually from 114 µM), inactives show at the highest dose activity change, negative = inhibition, hits mostly inhibitors. 390,000 tested, 0.56% active; further: nearly all actives have a fitted effect of over 70% in size
# Target sequence (P83916 whole entry, looked up): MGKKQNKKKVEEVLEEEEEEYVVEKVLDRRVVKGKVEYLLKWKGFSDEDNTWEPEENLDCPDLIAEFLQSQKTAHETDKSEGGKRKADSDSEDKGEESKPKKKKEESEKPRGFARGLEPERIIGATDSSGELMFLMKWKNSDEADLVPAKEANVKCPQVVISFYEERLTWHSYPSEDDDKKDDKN
#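 AlphaScreen: HP1-beta (50 nM) preformed 30 min with biotin-H3(1-18)K9me3 peptide (50 nM) in PBS pH 7.4, 0.01% Tween-20. Compound added for 30 min at RT, then streptavidin donor/nickel chelate acceptor beads (10 ug/mL) for 30 min.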
# L3MBTL1 block = inhibitors of human L3MBTL1; AlphaScreen L3MBTL1–H3K9me1 peptide binding; 230,000 tested, 0.66% active; Potency, µM (doses to about 57.1 µM), for the others: top-dose activity, negative = inhibition, actives largely listed as inhibitors; further: on the % scale 0 is the no-effect control and ±100 the full control effect; nearly all actives have a fitted effect of over 60% in size
#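 AlphaScreen proximity signal between nickel-chelate acceptor and streptavidin donor beads (final 10 ug/mL) reports binding of 50 nM L3MBTL1 to 75 nM biotin-H3 K9me1 peptide; complex incubated with compounds 30 min at room temperature; cefsulodin titration as control.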
# G9a block = inhibitors of human histone lysine methyltransferase G9a. 350,000 tested, 8.8% active. Potency, µM (series often up to 102 µM), for inactives: top-dose activity, negative = inhibition, actives largely listed as inhibitors. G9a H3K9 monomethylation, AlphaScreen, 2 h; further: on the % scale 0 is the no-effect control and ±100 the full control effect; nearly all actives have a fitted effect of over 75% in size
# Target sequence (Q96KQ7 913-1193 limits assumed): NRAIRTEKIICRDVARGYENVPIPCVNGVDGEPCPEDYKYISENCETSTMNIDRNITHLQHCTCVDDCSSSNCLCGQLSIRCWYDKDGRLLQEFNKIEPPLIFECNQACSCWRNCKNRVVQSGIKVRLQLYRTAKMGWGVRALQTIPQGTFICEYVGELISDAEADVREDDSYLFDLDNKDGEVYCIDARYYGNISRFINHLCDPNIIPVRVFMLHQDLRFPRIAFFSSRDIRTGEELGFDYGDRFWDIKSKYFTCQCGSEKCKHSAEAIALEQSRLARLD
#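 Using a bead-based AlphaScreen, monomethylated H3K9 product from 2 h room-temperature reactions (G9a 20 nM, peptide 500 nM, SAM 20 uM) was detected with 0.5 ug/mL rabbit anti-H3K9me1 antibody.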
# Numbers without * were called inactive; ? = inconclusive; nt = no result shown; [ ] = another dose, or the depositor's remark. Shown are actives, neighbours in structure and some others; about 12% of the full set was active somewhere. The call rests on the fitted dose curve; in most records, active means well fitted curve in the direction sought with a large enough effect; inconclusive means small, poorly fitted or top-dose-only effect, or another doubt; inactive means no such curve, though single readings can be large; an effect the other way counts as inactive or inconclusive. Potency means the concentration at half of the fitted maximal effect.
SMILES,BAZ2B block,JMJD2A Tudor,Sfp PPTase inh,HP1b binding inh,L3MBTL1 block,G9a block
Cc1ccc(-c2onc(C)c2C)cc1S(=O)(=O)N1CCC(C)CC1,31%,14%,nt,97%,nt,12%[59 µM]
N#Cc1c(NC(=O)c2cc(C3CC3)on2)sc2c1CCC2,-10%,-31%,?,-16%,-3%,40µM*
COc1ccc(-n2c(O)c(C=Nc3ccccc3)c3ccccc3c2=O)cc1,-18%,-8%,2%,61%,nt,-42%
Cc1ccc(S(=O)(=O)c2ccc([N+](=O)[O-])cn2)cc1,?,-29%,?,6%[57 µM],nt,40µM*
COc1ccccc1Cn1c(=S)[nH]c2cc(C(=O)N3CCC(C(N)=O)CC3)ccc2c1=O,-13%,-7%,?,49%,nt,79µM*
COc1cccc(N2CCN(C(=O)c3ccc(CS(=O)c4cccc(Cl)c4)o3)CC2)c1 (stereo unspecified),-25%,-8%,nt,35%,nt,-27%[59 µM]
O=[N+]([O-])c1ccc(S(=O)(=O)c2ccccc2)nc1,13%,-19%,50µM*,24%,nt,40µM*
CCN(CC)CCOC(=O)C1(c2ccccc2)CCOCC1,2%,-9%[11.4 µM],6%,8%,-4%,4%
Cc1cccc(S(=O)(=O)NNC(=O)Cc2cccn2C)c1,-28%,40µM*,12%,-30%,2%,50µM*
O=C(OCC(=O)N1CCN(C(=O)c2ccco2)CC1)c1cc(-c2cccc(Br)c2)nc2ccccc12,-39%,-31%,-5%,-14%,nt,14µM*
Cn1c(CSCCOc2ccccc2)n[nH]c1=S,-21%,6.3µM*,-7%,5%,-8%,10µM*
CC(=O)OCC1=C(C(=O)O)N2C(=O)C(NC(=O)c3ccc(COc4c(C)cccc4Cl)o3)C2SC1 (stereo unspecified),?,?,63µM*,10%,nt,45µM*
Fc1ccc(/C=N/Nc2ncnc3nc[nH]c23)cc1F,?,-17%,-4%,38%,4%,6%
Cc1cccc(NC(=O)CCCC(=O)OC(C)C(=O)c2ccccc2)c1 (stereo unspecified),9%,1%,15%,29%,nt,7%
COc1cccc2c(SCC(=O)N/N=C/c3ccccc3)cc(C)nc12,2%,-19%,-15%,15%,9%,-16%
COCCNCC(=O)Nc1ccc(C)c(S(=O)(=O)N2CCCCC2)c1,nt,35µM*,-8%,?,7%,8.9µM*
N#CCC(=O)NNc1c([N+](=O)[O-])cc(C(F)(F)F)cc1[N+](=O)[O-],50µM*,?,11%,?,nt,50µM*
COc1ccccc1C(=O)C1CCCN(C(=O)c2ccccc2C(C)=O)C1 (stereo unspecified),0%,-8%,12%,26%,nt,-9%[12.7 µM]
Clc1cccc(-n2ncc3c(NCCCN4CCOCC4)ncnc32)c1,0%,-20%,nt,-7%,nt,5%[59 µM]
CCOC(=O)C1=C(COC(=O)COc2ccc(C(=O)CC)cc2)NC(=O)NC1C (stereo unspecified),10%,-14%,nt,21%,1%,-4%
Cc1ccc(C(=O)NC(=S)NNC(=O)c2ccccc2O)cc1,3%,-7%,26%,24%,nt,?
Cc1cc(C)c(OCC(=O)Nc2ccc(S(=O)(=O)N3CCOCC3)cc2)c(C)c1,-16%,-18%,17%,9%,nt,45µM*
Cc1cc2n(n1)SC(Nc1ccc(F)cc1)N2 (stereo unspecified),2%,20µM*,-4%,-12%,-1%,1.4µM*
CCOc1ccc(NCc2cc3c(C(C)(C)C)nn(-c4ccccc4)c3[nH]c2=O)cc1,22µM*,50µM*,27%,?,nt,40µM*
NC(=O)NS(=O)(=O)Oc1ccccc1,-9%,89µM*,20%,13%,15%,nt
CCN(Cc1ccccc1)S(=O)(=O)c1ccc(C(=O)N(CCCN(C)C)c2nc3cc4c(cc3s2)OCO4)cc1,25µM*,56µM*,56µM*,-12%,nt,nt
CCOC(=O)N1CCN(C(=O)c2ccc(OCC)cc2)CC1,-10%,-8%,-18%,28%,12%,nt
